Bioassay records from PubChem.
Only some compounds are listed: those with a hit (about 2.8% of all), similar ones and a draw of the others.
Wnt act: Wnt/beta-catenin pathway activators, primary screen, cell-based, plate reader, single point. Wnt/beta-catenin reporter cell assay, activator. activation, % at 9.35 µM. 300,000 compounds, 1.2% hits. AID 743398, 2014; in the data active = activation above about 30%, passing the limit was not always enough; inconclusive = no clear call, values can overlap the other calls;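 note: 0% = neutral control wells and 100% = positive control wells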
FXN GAA850 act: FXN promoter activators, primary screen, cell-based, luciferase luminescence, HEK293 lucGAA850; HEK293 lucGAA850 FXN promoter luciferase reporter, 24 h; percent of 10 µM SAHA response; activation, % at 6 µM; 360,000 compounds, 0.56% hits;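 active = activation above the average of all compounds screened plus 3 SD, cutoff fixed separately per campaign, cut at about 7.5% in these data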;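 note: 0% = DMSO wells and 100% = 10 µM SAHA wells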
MITF act: activators of MITF-driven TRPM1 promoter reporter, primary screen, cell-based, SK-MEL-5, luciferase, single point | activation, % at 12.5 µM | AID 588334, 2011 | SK-MEL-5 TRPM1-promoter luciferase, 24 h; % of positive control, neutral wells = 0 | 300,000 compounds, 0.75% hits;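 active = mean activation of at least 80% with every replicate also reaching 80%; inconclusive = mean reaches 80% but some replicate falls short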;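 note: 0% = neutral control wells and 100% = parthenolide positive control wells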
esBAF inh: Bmi1 luciferase reporter increase in mESCs, primary screen, esBAF inhibitor project, mouse ES cells, Bmi1 luciferase knock-in, single point | 24 h; 100% = twice the neutral-well signal | reporter increase, % at 12.5 µM | 350,000 compounds, 2% hits; in the data active = activation above about 40%; inconclusive = no clear call, values can overlap the other calls;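 note: 0% = median of the plate's neutral control wells and 100% = double that signal; a rise in the Bmi1 reporter signal indicates esBAF inhibition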
* hit, by the source's call.

Results for COc1ccc(C(=O)NC2=NCCS2)cc1 ?
Wnt act: 36*; FXN GAA850 act: 5; MITF act: 63; esBAF inh: 18

What do the screens show for `O=C(N[C@H]1C=C[C@@H](CC(=O)N2CCOCC2)O[C@H]1CO)c1cccc(F)c1`?
esBAF inh: 0

How did Cc1ccccc1-c1cnn(-c2cccc([N+](=O)[O-])c2)c1N do in these assays?
Wnt act: 2; FXN GAA850 act: 0; MITF act: 39; esBAF inh: 34

What do the screens show for `CCC(C)C(=O)Nc1nnc(-c2cccs2)s1` (centres undefined)?
Wnt act: 34*; FXN GAA850 act: 5; esBAF inh: inconclusive

Results for O=C(N=C1SCC(=O)N1c1ccccc1)c1ccco1 ?
FXN GAA850 act: 4; MITF act: 51; esBAF inh: 46*

How did O=C(Nc1sc2c(c1C(=O)O)CCC2)c1ccc(F)cc1 do in these assays?
Wnt act: 2; FXN GAA850 act: 3; MITF act: 20; esBAF inh: 63*

Results for C[C@H](CO)N1C[C@H](C)[C@@H](CN(C)C(=O)CCCN(C)C)OCCCC[C@H](C)Oc2ccc(NC(=O)Nc3ccccc3)cc2C1=O ?
esBAF inh: 0

Results for O=C(Cc1ccccc1F)Nc1nc(-c2cccs2)cs1 ?
Wnt act: 30; FXN GAA850 act: 0; MITF act: 45

How did Cc1noc(C)c1NC(=O)NCC[C@@H]1CC[C@H](NC(=O)Nc2cccc(F)c2)[C@@H](CO)O1 do in these assays?
esBAF inh: 1

How did Cc1ccc(NC(=O)Nc2ccc(F)cc2)nc1 do in these assays?
FXN GAA850 act: 4; MITF act: 82*

Results for O=C(c1ccc2ncsc2c1)N1CCN(c2cccc(C(F)(F)F)c2)CC1 ?
Wnt act: 1; FXN GAA850 act: -3; MITF act: 1; esBAF inh: 46*

How did CCCCCn1cnc2sc(-c3ccccc3)cc2c1=O do in these assays?
Wnt act: 22; FXN GAA850 act: 4; MITF act: 107*; esBAF inh: 82*

What do the screens show for `NC(N)=N/N=C/c1ccccc1`?
Wnt act: -13; FXN GAA850 act: 0; MITF act: 11

Results for COCCSc1nnc(NC(=O)c2ccc3c(c2)OCO3)s1 ?
Wnt act: 47*; FXN GAA850 act: 1; MITF act: 38

How did Cn1cnc(S(=O)(=O)N[C@H]2C=C[C@H](CC(=O)NCC3CCCCC3)O[C@H]2CO)c1 do in these assays?
esBAF inh: 0

How did Cc1ccc(Cn2ncc(Cl)c(Cl)c2=O)cc1 do in these assays?
FXN GAA850 act: 2; MITF act: -65

How did Cc1cc(NCCCn2ccnc2)n2nc(C)c(-c3ccccc3)c2n1 do in these assays?
Wnt act: 16; FXN GAA850 act: -1; MITF act: 66; esBAF inh: 47*

What do the screens show for `O=C(N/N=C/c1cc(Br)c(Br)o1)c1ccc2c(c1)OCCO2`?
Wnt act: 37*; FXN GAA850 act: 2; esBAF inh: 58*

Results for C[C@H]1CN([C@@H](C)CO)C(=O)Cc2cc(NC(=O)NC3CCCCC3)ccc2O[C@H]1CN(C)S(C)(=O)=O ?
esBAF inh: 1

What do the screens show for `O=C(N/N=C/c1ccncc1)c1ccccn1`?
Wnt act: 5; FXN GAA850 act: 2; MITF act: 64; esBAF inh: 14

How did O=C(CC1CC1)Nc1ccc2c(c1)[C@H]1C[C@H](CC(=O)N3CCOCC3)O[C@@H](CO)[C@H]1O2 do in these assays?
esBAF inh: -5

What do the screens show for `CCCC(=O)Nc1sc(C)c(-c2ccc(OC)cc2)c1C#N`?
FXN GAA850 act: -5; MITF act: -2

How did Cn1c(Cc2cccs2)nnc1SCc1nc2ccccc2[nH]1 do in these assays?
FXN GAA850 act: 2; MITF act: -8; esBAF inh: -2

What do the screens show for `COc1ccc(NC2CC(=O)N(C(C)C)C2=O)cc1` (centres undefined)?
Wnt act: -2; FXN GAA850 act: 0; MITF act: 69; esBAF inh: 60*

What do the screens show for `O=C(C[C@H]1C[C@@H]2c3cc(NC(=O)Nc4ccc(F)cc4)ccc3O[C@@H]2[C@H](CO)O1)NCC1CC1`?
esBAF inh: 1

What do the screens show for `O=C1c2ccccc2NC(c2ccccn2)N1c1ccc(Cl)cc1` (centres undefined)?
FXN GAA850 act: 3; MITF act: 76; esBAF inh: 61*

Results for O=C(CNC(=O)c1ccccc1F)c1ccccc1 ?
Wnt act: 38*; FXN GAA850 act: 4; esBAF inh: -14

Results for C[C@@H]1CN([C@@H](C)CO)C(=O)c2cccc(NC(=O)Nc3ccccc3)c2O[C@@H]1CN(C)S(=O)(=O)c1ccc(Cl)cc1 ?
esBAF inh: 4

How did O=C(Nc1ccccc1)C1=C[C@@H](c2ccc3c(c2)OCO3)C[C@@H](OCCCCO)O1 do in these assays?
Wnt act: 22; FXN GAA850 act: 4; MITF act: 73; esBAF inh: 67*

How did COc1ccc(/C=N/Nc2ccccn2)c(OC)c1OC do in these assays?
Wnt act: 8; FXN GAA850 act: 4; MITF act: 33

Results for CCNC(=O)C1CCCN(Cc2ccc(OCc3ccccc3)cc2)CC1 (centres undefined) ?
FXN GAA850 act: 1; esBAF inh: 5

Results for Cc1ccc(NC(=O)CCC(=O)NNC(=O)C(C)(C)C)c(C)c1 ?
Wnt act: 40*; FXN GAA850 act: 2; MITF act: 6

Results for O=C(Nc1ccc2c(c1)OCO2)c1ccc2c(c1)OCO2 ?
FXN GAA850 act: 2; MITF act: 20

Results for O=C(Nc1ccccc1Cl)NC1CCCCCCC1 ?
Wnt act: 16; FXN GAA850 act: 5; MITF act: 53; esBAF inh: 59*

What do the screens show for `Cn1c(O)c(C=Nc2ccc(Br)cc2)sc1=O`?
Wnt act: 60*; FXN GAA850 act: 4; MITF act: 68

How did CCC1(c2ccccc2)NC(=S)N(c2ccc(C)cc2)N1 (centres undefined) do in these assays?
Wnt act: 2; FXN GAA850 act: 2; MITF act: 13; esBAF inh: 45*

Results for O=C(C1COc2ccccc2O1)N1CCc2ccccc2C1 (centres undefined) ?
FXN GAA850 act: 3; esBAF inh: 47*

Results for C[C@@H]1CCCCO[C@@H](CN(C)C(=O)Nc2ccccc2)[C@@H](C)CN([C@H](C)CO)C(=O)c2cc(NS(=O)(=O)c3cn(C)cn3)ccc2O1 ?
esBAF inh: 0

How did Cc1ccc(N/C=C2/Sc3ccccc3NC2=O)cc1 do in these assays?
Wnt act: 37*; FXN GAA850 act: 1; MITF act: 56

How did O=C(Nc1ccc(N2CCN(C(=O)c3ccco3)CC2)cc1)c1cccc(F)c1 do in these assays?
Wnt act: 5; FXN GAA850 act: 0; esBAF inh: 54*
